# Data reported in PubChem BioAssay.
# Calls of active or inactive are those of the source.
# Legend:
# Albumin (Bos taurus) = Albumin (Bos taurus) (UniProt P02769); experiment: bovine serum albumin binders on microarray, profiling panel, artefact control for SMM control protein annotation, biochemical, small-molecule microarray, Alexa647 label, 635/667 nm fluorescence (AID 1118); settings: BSA-A647 binding, fluorescence 635 nm, higher = more signal;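 also: score merges 667 nm emission intensity and signal-to-noise per printed compound spot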
# [1] = small-molecule microarray binders of probe aXIP, primary screen, biochemical, NeuroSMM set, 635/667 nm fluorescence (AID 1119); settings: higher = more signal, called active from +8 up or from −8 down;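 also: probe is the protein aXip251-270 applied at 1 µg/mL to compound-printed slides; binding of probe to printed compounds measured as 667 nm fluorescence plus signal to noise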
# [2] = small-molecule binders of probe aNOTCH3, primary screen, biochemical, small-molecule microarray, 635/667 nm fluorescence (AID 1120); settings: higher = more signal;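 also: probe is a biotin-tagged antibody raised against NOTCH3 rather than NOTCH3 protein; score merges spot fluorescence near 667 nm with spot signal to noise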
# [3] = small-molecule binders of probe aNOTCH2, primary screen, biochemical, small-molecule microarray, 635/667 nm fluorescence (AID 1121); settings: higher = more signal;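 also: score merges feature fluorescence read at 667 nm with its signal to noise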
# [4] = molecular target: Carbonic anhydrase 2 (Homo sapiens) (UniProt P00918); experiment: CAII small-molecule binders, profiling panel, biochemical, small-molecule microarray, Alexa647-labelled CAII (AID 1122); settings: CAII-A647 binding fluorescence, higher = more signal
# [5] = COS7 lysate on small-molecule microarray, probe aHis, 635 nm (AID 1123); settings: COS7 cell lysate, fluorescence, higher = more signal;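 also: z-score combines 667nm fluorescence intensity with signal-to-noise per printed compound spot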
# [6] = compound binding in COS7 lysate, probe aLAP1, primary screen, cell lysate, small-molecule microarray (AID 1124); settings: probe aLAP1, fluorescence, higher = more signal;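 also: lysate comes from COS7 cells expressing LAP1 and is applied at 0.3 µg/mL; score merges spot fluorescence near 667 nm with signal-to-noise over triplicate slides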
# Sam68 (KHDRBS1) = experiment: Sam68 small-molecule binders, primary screen, biochemical, small-molecule microarray, 635 nm fluorescence (AID 1125); settings: small-molecule microarray binding, higher = more signal;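 also: score merges 667 nm channel intensity with signal to noise over triplicate slides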
# [7] = system: Chordin-like protein 2 (CHRDL2); experiment: CHRDL2 small-molecule binders, primary screen, biochemical, small-molecule microarray, 635 nm fluorescence (AID 1126); settings: small-molecule microarray binding, fluorescence 635 nm; higher = more signal;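 also: printed compound slides probed with Chrdl2 protein at 4 µg/mL for 1 h at 4 C; score merges 667 nm emission intensity with signal to noise over three replicate slides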
# [8] = molecular target: Concanavalin-A (Canavalia ensiformis) (UniProt P02866); experiment: ConA small-molecule binders, primary screen, artefact control for SMM control protein annotation, biochemical, small-molecule microarray, Alexa647 label, 635 nm (AID 1127); settings: ConA-A647 binding fluorescence, higher = more signal;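 also: z combines 667 nm emission intensity with signal-to-noise across three replicate slides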
# Sequence of Concanavalin-A (Canavalia ensiformis) (P02866 whole entry, looked up): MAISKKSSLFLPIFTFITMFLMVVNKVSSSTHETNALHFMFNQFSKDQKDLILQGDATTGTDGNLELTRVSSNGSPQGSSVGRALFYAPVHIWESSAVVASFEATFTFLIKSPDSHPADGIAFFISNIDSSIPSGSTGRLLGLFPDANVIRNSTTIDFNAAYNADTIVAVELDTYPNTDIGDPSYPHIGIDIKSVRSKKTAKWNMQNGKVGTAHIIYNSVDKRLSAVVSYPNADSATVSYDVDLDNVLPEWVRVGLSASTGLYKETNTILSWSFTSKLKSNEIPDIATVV
# Sequence of Albumin (Bos taurus) (P02769 whole entry, looked up): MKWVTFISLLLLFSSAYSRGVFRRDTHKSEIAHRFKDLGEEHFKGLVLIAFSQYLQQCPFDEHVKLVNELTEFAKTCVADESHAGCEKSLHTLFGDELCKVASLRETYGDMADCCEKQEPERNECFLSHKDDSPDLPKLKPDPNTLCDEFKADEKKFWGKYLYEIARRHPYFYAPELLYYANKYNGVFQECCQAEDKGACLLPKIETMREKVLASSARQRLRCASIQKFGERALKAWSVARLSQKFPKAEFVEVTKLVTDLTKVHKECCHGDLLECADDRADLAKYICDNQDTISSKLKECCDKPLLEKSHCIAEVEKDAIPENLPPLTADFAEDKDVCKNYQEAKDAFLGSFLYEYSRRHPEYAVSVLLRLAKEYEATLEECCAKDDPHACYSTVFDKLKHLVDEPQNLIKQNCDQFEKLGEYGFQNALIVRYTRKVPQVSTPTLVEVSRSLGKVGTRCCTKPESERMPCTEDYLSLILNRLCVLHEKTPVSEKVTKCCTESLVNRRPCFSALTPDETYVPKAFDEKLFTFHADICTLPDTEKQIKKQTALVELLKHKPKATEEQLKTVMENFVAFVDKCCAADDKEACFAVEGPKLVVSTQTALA
Compound,composite z-score (Albumin (Bos taurus)),composite Z-score [1],composite z-score [2],composite z-score [3],composite z-score [4],composite z-score [5],composite z-score [6],composite z-score (Sam68 (KHDRBS1)),composite z-score [7],composite z-score [8]
COc1ccc(CCNC(=O)[C@@H]2c3ccccc3C(=O)N(Cc3ccccc3)[C@H]2c2ccc(CO)cc2)cc1,0.286,-0.149 (inactive),-0.199,-0.0562,0.735,1.64,1.36,1.34,0.156,0.526
CC(C)[Si](C#C[Si](C(C)C)(C(C)C)C(C)C)(O[C@H](C)c1cn(Cc2cccc(Cl)c2)nn1)C(C)C,0.811,-0.596 (inactive),-0.0647,-0.147,0.554,0.842,-0.34,1.28,0.226,0.8
C=CC[C@]1(C(=O)NCC(O)CO)N=C(c2ccc(OCCCO)cc2)O[C@H]1c1ccccc1N=[N+]=[N-] (stereo not given in full),0.933,0.171 (inactive),0.0876,0.132,0.766,2.78,1.41,0.645,-0.451,-0.0308
O=C1NC(=O)C2C1C=CC(C(O)c1ccc(-c3ccccc3)s1)N2Nc1ccccn1 (stereo not given),0.781,-1.39 (inactive),-0.115,0.11,0.91,0.978,1.22,0.105,0.398,0.83
[N-]=[N+]=NCc1ccccc1[C@H]1OC(c2ccc(OCCCO)cc2)=N[C@@]1(Cc1ccccc1)C(N)=O,0.883,-0.379 (inactive),0.391,0.0029,0.589,2.29,0.112,1.29,-0.797,1.19
C#CCNS(=O)(=O)N(C)C,0.225,0.0498 (inactive),-0.124,-0.14,-0.107,0.214,-0.113,0.815,0.497,0.0968
COCC(=C=CC[C@@H](O)c1ccccc1OCCO)C[C@@H](O)c1ccccn1,-0.203,-0.422 (inactive),-0.0043,-0.117,0.777,1.28,0.583,0.86,-0.0696,0.742
O=C1c2ccccc2C(=O)C2CC([C@H]3Oc4ccccc4S(=O)(=O)N4CCC[C@@H]34)=CCC12 (stereo not given in full),0.793,0.251 (inactive),-0.122,-0.117,-0.241,-0.296,-0.363,-0.557,0.139,-1
COCCOC(=O)N1C(=O)[C@@]2(c3ccccc31)[C@H](c1ccccc1OCCO)N1[C@H](c3ccccc3)[C@H](c3ccccc3)OC(=O)[C@H]1[C@@H]2C(=O)N1CCc2cc(OC)c(OC)cc2C1,-0.274,0.511 (inactive),0.0833,-0.0176,0.335,0.51,0.0553,1.27,0.475,1.18
Cc1ccc(S[C@]2(C(=O)O)CC(=O)N(Cc3ccccc3C(F)(F)F)[C@@H]2c2ccc(CO)cc2)cc1,-0.283,-0.612 (inactive),-0.128,-0.164,0.653,1.79,-0.67,-0.298,-1.6,-0.373
CCCCC=C[C@@H](NC(=O)CCc1ccccc1)c1ccccc1,0.585,1.46 (inactive),0.23,0.0409,0.689,2.37,0.785,1.2,0.0782,1.12
COC(=O)[C@]1(Cc2ccccc2N=[N+]=[N-])N=C(c2ccc(OCCCO)cc2)O[C@@H]1c1ccccc1,-0.274,0.747 (inactive),0.0773,-0.0487,0.412,1.82,0.225,0.622,-1.1,0.458
C[C@H]1NC(=O)C([C@@H](C)OCc2ccccc2)NC(=O)[C@@]23C(=O)N[C@@H](Cc4ccccc4)C2[C@H](C)[C@@]2(C)O[C@H]2C3/C=C/CC/C=C/CNC1=O (stereo not given in full),0.506,-0.169 (inactive),-0.0647,-0.0131,0.665,-0.308,0.03,-0.389,0.634,-1.38
C=C(C(=O)CC[C@H](OC(=O)c1cccnc1)c1ccc(OCCO)cc1)C(C)C,0.335,-0.496 (inactive),0.0571,-0.105,0.695,0.706,0.296,1.13,0.274,1.12
COC(=O)[C@@]1(Cc2ccc(OC)cc2)[C@H]2c3cc(C(=O)N4CCCC4)n(CCc4ccc(O)c(OC)c4)c3C[C@H]2CN1C(=O)c1ccccc1,0.952,0.683 (inactive),0.23,0.12,0.742,2.28,0.191,-0.295,-0.508,0.173
[N-]=[N+]=NCc1ccccc1[C@H]1OC(c2ccc(OCCCO)cc2)=N[C@@]1(Cc1ccccc1N=[N+]=[N-])C(=O)NCCN1CCOCC1,0.701,-0.514 (inactive),0.416,0.105,0.751,2.32,-0.0777,1.29,0.263,1.14
CCOC(=O)C1=CC[C@@H](c2ccc(N(CC)CC)cc2)N(S(=O)(=O)c2ccc(C)cc2)[C@H]1c1ccc([N+](=O)[O-])cc1,0.682,0.38 (inactive),0.0116,-0.0097,0.473,-0.507,0.769,0.317,-0.724,0.588
COCCCNC(=O)[C@@]1(Cc2ccccc2CN=[N+]=[N-])N=C(c2ccc(OCCCO)cc2)O[C@H]1c1ccccc1N=[N+]=[N-],0.778,0.397 (inactive),0.303,0.168,0.421,2.43,0.656,1.02,-0.379,1.04
C#CCOC(=O)N[C@H](C=CCCCC)c1ccccc1,1.02,0.33 (inactive),0.0077,0.0964,0.88,3.67,0.711,0.199,-0.0017,0.0429
CC(C)(C)OC(=O)CC[C@]1(C(=O)N2CCCCC2)N=C(c2ccc(OCCCO)cc2)O[C@H]1c1ccccc1CN=[N+]=[N-],0.982,-0.43 (inactive),0.516,0.381,0.801,2.74,0.762,1.3,0.388,1.2
NC(=O)NCC#Cc1ccc2c(c1)[C@]1(C(=O)N2)[C@H](c2ccc(O)cc2)N2[C@H](c3ccccc3)[C@H](c3ccccc3)OC(=O)[C@H]2[C@@H]1C(=O)NC[C@H](O)c1ccccc1,0.233,-0.539 (inactive),-0.464,-0.122,-0.051,0.327,0.469,-1.03,-1.12,-1.34
O=c1c2ccc(Br)cc2nc(-c2ccccc2)n1Cc1cccc(O)c1,0.757,0.906 (inactive),0.103,0.138,0.711,1.46,1.3,0.772,0.182,0.988
CCCC[C@H]1OB(O)C[C@H]2C1=C(COc1ccccc1)Cn1c(=O)n(-c3ccccc3)c(=O)n12,0.196,0.131 (inactive),0.0705,-0.114,0.247,1.1,0.0367,1.14,0.357,0.501
CC(C)C(CO)N1C(=O)[C@@H]2[C@H]3C(=O)OCC=C[C@H]3OC23C=CCN(CCN2CCOCC2)C(=O)[C@@H]13 (stereo not given in full),-0.36,-0.0157 (inactive),-0.125,-0.164,-0.111,-0.332,-0.0765,0.0784,0.446,0.166
CCCCCCC#C[Si](O[C@H](c1ccccc1)c1cn(Cc2cccc(Cl)c2)nn1)(C(C)C)C(C)C,0.31,0.242 (inactive),-0.0647,-0.104,0.205,0.186,-0.124,0.581,0.141,0.57
O=C1NC(=O)C2C1C=CC(C(O)CCc1ccccc1)N2Nc1ccccn1 (stereo not given),0.558,1.62 (inactive),-0.145,-0.0116,0.894,1.02,1.59,0.438,0.0374,0.891
C=CCN1C(=O)[C@@]2(O[C@@H](CCO)[C@H]([Si](C)(C)c3ccc(OC)cc3)[C@H]2C)c2cc(NC(=O)[C@H](C)O)ccc21,0.489,0.0001 (inactive),-0.0343,-0.126,0.63,1.68,0.231,1.31,-0.0585,0.584
